Over roughly 18,000 sequences, “TetR repression strength (sort-seq, GFP reporter)” has its median near 0.23; the highest 2% begin near 0.68. For the sample, the highest values were picked, then their nearest neighbours and some sequences at random.

Sequence of TetR (class B, Tn10) (P04483 whole entry): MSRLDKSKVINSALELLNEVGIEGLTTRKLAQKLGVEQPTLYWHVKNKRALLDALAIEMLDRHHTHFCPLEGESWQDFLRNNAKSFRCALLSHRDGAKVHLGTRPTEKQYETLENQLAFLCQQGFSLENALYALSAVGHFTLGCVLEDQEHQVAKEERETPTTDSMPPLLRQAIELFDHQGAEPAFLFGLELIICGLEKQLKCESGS

The experiment has as its target TetR (class B, Tn10) (UniProt P04483). Kind of experiment: TetR repression strength (sort-seq, GFP reporter) (relative to tetO2 = 1); higher = stronger repression. Particulars: E. coli. Put shortly: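 E. coli SIG10-MAX carried a low-copy plasmid library with eight randomized operator positions between a constitutive promoter and sfGFP, with TetR constitutively expressed. Cells grew 5 h at 37 °C in LB with 50 µg/mL chloramphenicol, then 10^6 cells were FACS-sorted into 13 fluorescence bins, each Illumina-sequenced. Repression strength is the top bin index plus one minus the read-weighted mean bin, divided by the wild-type operator value. Three independent transformations; variants with ≥30 reads in all replicates and CV ≤0.5 were averaged.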
Consider TCCCGAGGAGTCGGCGAGA, for which the TetR repression strength is 0.0782. Next, TCCCGGGTAGTCGGTGAGA: 0.237. Next, TCCCTGCAAGTTTCGGAGA: 0.0543; TCCCTAACAGTGACAGAGA: 0.559. In the case of TCCCGGAGAGTATGCGAGA, the TetR repression strength came to 0.159. For the sequence TCCCTATTAGTAGTGGAGA, the TetR repression strength was 0.683.

In turn, TCCCTGGAAGTAATCGAGA yielded a TetR repression strength of 0.241.

With TCCCTGCTAGTGAAGGAGA, the TetR repression strength stood at 0.649.

Take TCCCTGTTAGTGGTCGAGA: the TetR repression strength is 0.187. TCCCTTTTAGTCTATGAGA registered a TetR repression strength of 0.858. TCCCCACGAGTGAGGGAGA: the TetR repression strength is 0.217. The result for TCCCTTTAAGTTCTCGAGA reads 0.271; that for TCCCAGAGAGTACTAGAGA, 0.336; that for TCCCTCTGAGTGGGTGAGA, 0.195. TCCCGTTTAGTAGTTGAGA came in with a TetR repression strength of 0.028.

As to TCCCCTAGAGTCCTGGAGA, the TetR repression strength was 0.952. Next, TCCCAGCCAGTTATGGAGA: 0.169. Next, TCCCTATAAGTCATCGAGA: 0.687; TCCCGGCGAGTGGGGGAGA: 0.193. Next, TCCCTATCAGTGTCAGAGA: 0.958; TCCCCATCAGTTCATGAGA: 0.401; TCCCGATCAGTGGCCGAGA: 0.565.

Take TCCCTGCGAGTCGGTGAGA: the TetR repression strength was found to be 0.245.

On to TCCCTATCAGTGAGGGAGA, for which the TetR repression strength came to 0.5. The result for TCCCTTCTAGTTGTTGAGA reads 0.216.

On to TCCCGCGTAGTTGTTGAGA, for which the TetR repression strength turned out to be 0.402. For TCCCGTGGAGTGCACGAGA, the TetR repression strength was 0.315.

Sequence TCCCATTAAGTGAACGAGA had a TetR repression strength of 0.253.

Regarding TCCCCGTTAGTTTTAGAGA, the TetR repression strength came to 0.25. With TCCCTATCAGTCGCGGAGA, the TetR repression strength came out at 0.456. Next, TCCCTCACAGTGTGGGAGA: 1.22; TCCCGCTAAGTCCGGGAGA: 0.188. Next, TCCCGGAAAGTCTGGGAGA: 0.153. Next, TCCCAATCAGTTGAAGAGA: 0.279; TCCCTTTGAGTATGCGAGA: 0.127; TCCCGGTTAGTATGCGAGA: 0.19.

TCCCCGAGAGTGAGGGAGA: the TetR repression strength was found to be 0.129. The result for TCCCATATAGTTTAGGAGA reads 0.0773; that for TCCCTTCTAGTCTAAGAGA, 0.306. TCCCTTGGAGTATATGAGA gave a TetR repression strength of 0.119. Next, TCCCGCCGAGTTAAGGAGA: 0.19; TCCCTATTAGTGTGTGAGA: 0.219; TCCCGTGAAGTACGCGAGA: 0.217.

The sequence TCCCTGTGAGTTCGAGAGA returned a TetR repression strength of 0.719. The result for TCCCAAGAAGTAGGTGAGA reads 0.23.

Sequence TCCCCGGCAGTCTGGGAGA came in with a TetR repression strength of 0.271. On to TCCCCGTGAGTCGATGAGA, for which the TetR repression strength was 0.313. The result for TCCCATCTAGTTGGCGAGA reads 0.829; that for TCCCCTAAAGTGAAGGAGA, 0.721. The result for TCCCTTGGAGTAACAGAGA reads 0; that for TCCCAATCAGTGAGAGAGA, 0.538; that for TCCCTATCAGTGGGTGAGA, 0.554. The result for TCCCAGAAAGTGGCGGAGA reads 0.316; that for TCCCGAGAAGTGCCAGAGA, 0.312. As for TCCCGAGAAGTGCAGGAGA, the TetR repression strength was determined as 0.173. For TCCCTATCAGTGAGCGAGA, the TetR repression strength worked out at 0.73. The result for TCCCTATCAGTGAATGAGA reads 0.781. TCCCTTTGAGTAAGTGAGA: the TetR repression strength came to 1.15. The result for TCCCGTCCAGTCTGAGAGA reads 0.152. As to TCCCTAAGAGTTGGTGAGA, the TetR repression strength amounted to 0.137. The result for TCCCTTCCAGTATCAGAGA reads 0.0836. The result for TCCCAGCGAGTTAGAGAGA reads 0.815.

Sequence TCCCGCTCAGTTATAGAGA showed a TetR repression strength of 0.764. Next, TCCCTTCCAGTGATAGAGA: 0.668. TCCCAGTCAGTGGCGGAGA had a TetR repression strength of 0.205. Next, TCCCAGCGAGTGCAAGAGA: 0.364; TCCCTGTGAGTCTCAGAGA: 0.365. TCCCTATGAGTACCAGAGA: the TetR repression strength amounted to 0.857.

As to TCCCCGTGAGTCAGAGAGA, the TetR repression strength was 0.963. Next, TCCCGGCTAGTCACTGAGA: 0.256.

TCCCAGAGAGTTAGCGAGA gave a TetR repression strength of 0.557.

Take TCCCAGGCAGTGCCGGAGA: the TetR repression strength was found to be 0.748. Next, TCCCTGTTAGTGCCAGAGA: 0.193; TCCCGGCCAGTGGAGGAGA: 0.19; TCCCAGGCAGTCGGCGAGA: 0.25. Next, TCCCAAGGAGTGGGTGAGA: 0.185; TCCCAGGGAGTGTTAGAGA: 0.263.

The sequence TCCCAGCAAGTCATGGAGA displayed a TetR repression strength of 0.401. The result for TCCCCAAAAGTCATGGAGA reads 0; that for TCCCCAATAGTTAGGGAGA, 0.699; that for TCCCGGGGAGTGTTAGAGA, 0.247. As for TCCCCAAGAGTAAATGAGA, the TetR repression strength was determined as 0.368. Consider TCCCTTTGAGTCGCAGAGA, for which the TetR repression strength is 0.386. Turning to TCCCGACAAGTGCAGGAGA, the TetR repression strength was found to be 0.684.

With TCCCTTAAAGTATGCGAGA, the TetR repression strength came out at 0.238. The result for TCCCTATAAGTTACTGAGA reads 0.711. The result for TCCCAAGGAGTGGGCGAGA reads 0.231.

Consider TCCCGATCAGTGACTGAGA, for which the TetR repression strength was 0.427. Next, TCCCTTGGAGTCGGCGAGA: 0.0727; TCCCAGCAAGTTATGGAGA: 0.701.

With TCCCGTAAAGTGTGAGAGA, the TetR repression strength was 0.0929. TCCCTATAAGTCGTAGAGA had a TetR repression strength of 0.503.

In turn, TCCCCTTAAGTGTATGAGA returned a TetR repression strength of 0.348. Consider TCCCATTAAGTGATCGAGA, for which the TetR repression strength turned out to be 0.344. TCCCGGTCAGTGGTGGAGA: the TetR repression strength came to 0.24.

As to TCCCATCTAGTCAGGGAGA, the TetR repression strength was determined as 0.305. With TCCCAGTGAGTGATAGAGA, the TetR repression strength worked out at 0.528. The sequence TCCCTATCAGTAGGCGAGA had a TetR repression strength of 0.414.

The sequence TCCCGGGGAGTGACTGAGA had a TetR repression strength of 0.143.

Turning to TCCCTTGAAGTATCGGAGA, the TetR repression strength came out at 0.146. With TCCCCAGGAGTATCGGAGA, the TetR repression strength worked out at 0. Sequence TCCCTATGAGTTCCCGAGA yielded a TetR repression strength of 0.289. Next, TCCCCTTGAGTGTTTGAGA: 0.302; TCCCACCGAGTGAGAGAGA: 0.43.
